Data on 57 compounds can be found in PubChem BioAssay AID686979 (National Center for Advancing Translational Sciences (NCATS), 2013).

About 50,000 (12%) of roughly 420,000 compounds were called active. Inconclusive results (about 26%) are left out. The sample holds actives, similar compounds and a random draw of the others, so the mix is not that of the screen. Calls follow the shape of the dose curve; as a rule, active = well fitted inhibition curve with a large enough effect; inconclusive = small, poorly fitted or top-dose-only effect; inactive = flat fitted curve, though single readings scatter.
% is scaled to controls: 0 for no effect and ±100 for the full control effect; potency is read from the fitted curve at half-maximal effect.

This test in a line: qHTS for Inhibitors of human tyrosyl-DNA phosphodiesterase 1 (TDP1): qHTS in cells in presence of CPT. Also: nearly all actives have a fitted effect of over 55% in size. The note with it: chicken DT40 Tdp1-/-;hTDP1 cells + 20 nM CPT, ATP luminescence, 48 h; series mostly up to 46.2 µM; activity change, negative = growth inhibition: at the top concentration. Summed up: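 Chicken DT40 Tdp1-/- cells complemented with human TDP1, 400 cells/well, exposed to compounds plus 20 nM camptothecin for at least 48 h at 37 C; viability read as ATP content by CellTiter-Glo luminescence.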
With `COc1ccc(S(=O)(=O)N(C)CC(=O)NCCCN2CCOCC2)cc1Cl`, the “activity change, negative = growth inhibition” value is 3.43% (inactive).
`Cc1cccc(C)c1NC(=O)COC(=O)c1ccccc1O`: the “activity change, negative = growth inhibition” value is -1.8% (inactive).
As for `O=C(O)C1CCCN1C1=NS(=O)(=O)c2ccccc21` (configuration not stated), the “activity change, negative = growth inhibition” value is 3.57% (inactive).
On to `CC(=O)Nc1ccc(S(=O)(=O)NNC(=O)CCc2ccccc2)cc1`, for which the “activity change, negative = growth inhibition” value was 4.6% (inactive).
For the compound `Cc1nc2ccccc2c(=O)n1NC(=O)c1ccccc1`, the “activity change, negative = growth inhibition” value is -10.5% (inactive).
Turning to `C=CCOc1ccccc1/C=N/NC(=O)Cc1ccccc1`, the “activity change, negative = growth inhibition” value is -0.93% (inactive).
For `O=C(CCCCCN1C(=O)c2cccc3cccc(c23)C1=O)NCc1ccco1`, the “activity change, negative = growth inhibition” value is 10.3% (inactive).
For the compound `CC1=C(C)CC(C(=O)NNC(=O)c2ccccc2O)C(C(=O)O)C1` (configuration not stated), the Potency was 18.4 µM (active).
For the compound `COC(=O)C1=NNC2(c3ccc(C)cc3)C(=O)N(c3cccc(C)c3C)C(=O)C12` (configuration not stated), the “activity change, negative = growth inhibition” value is -9.35% (inactive).
Still for that read-out and setting: to `COc1ccccc1CNC(=O)c1ccc(CS(=O)(=O)c2ccccc2)o1` belongs -0.755% (inactive); to `Cc1cc(C)c(NC(=S)N2CCCC2C(=O)O)c(C)c1` (configuration not stated), -28.7% (inactive).
`CCOC(=O)C1CCN(CC(=O)Nc2ccc(OC)c(S(=O)(=O)N3CCCCC3)c2)CC1`: the “activity change, negative = growth inhibition” value was -23.6% (inactive).
`O=C(c1cccs1)N(C(=O)c1cccs1)c1ccccn1`: the “activity change, negative = growth inhibition” value was 2.25% (inactive).
Same read-out and setting: to `O=C(CCn1c(=S)[nH]c2ccccc2c1=O)NCCCN1CCCC1=O` belongs 4.25% (inactive).
On to `O=C(CCn1c(=O)c2ccccc2n(Cc2ccc(Cl)cc2)c1=O)NCc1ccc2c(c1)OCO2`, for which the “activity change, negative = growth inhibition” value was -29.2% (inactive).
Take `O=C(NN=Cc1ccccc1O)NN=Cc1ccccc1O`: the Potency is 4.11 µM (active).
For `CCCn1c(=NC(C)=O)c(C(=O)OCC)cc2c(=O)n3ccccc3nc21`, the “activity change, negative = growth inhibition” value is -16.3% (inactive).
Take `O=S1(=O)CCN(C2CCCCCCCCCCC2)CC1`: the Potency was 20.6 µM (active).
In the case of `CC1(C)CCc2cc(S(=O)(=O)N3CCN(c4nc(-c5cccs5)nc5ccccc45)CC3)ccc2O1`, the “activity change, negative = growth inhibition” value is -8.77% (inactive).
On to `COCCCn1c(SCC(=O)Nc2oc(C)c3c(C)n[nH]c(=O)c23)nc2sc3c(c2c1=O)CCC3`, for which the “activity change, negative = growth inhibition” value was -19.5% (inactive).
Regarding `CN(C)C(=O)c1cccc(-c2cnc3c(NC=O)cc(-c4ccc(C(=O)N5CCOCC5)cc4)cn23)c1`, the Potency was 29.1 µM (active).
Consider `O=C(Nc1ccc(F)cc1)N1CCN(c2ccc(F)cc2)CC1`, for which the “activity change, negative = growth inhibition” value was 19.6% (inactive).
On to `CCN(CCCNC(=O)c1c(C)oc2ncn(CC(C)C)c(=O)c12)Cc1ccccc1`, for which the “activity change, negative = growth inhibition” value is 0.204% (inactive).
Take `O=C(CSc1cn(CC(=O)N2CCOCC2)c2ccccc12)Nc1ccccc1`: the “activity change, negative = growth inhibition” value was -7.68% (inactive).
For `O=C(COC(=O)CNS(=O)(=O)c1ccc(F)c(F)c1F)NC1CCCC1`, the “activity change, negative = growth inhibition” value is -18.3% (inactive).
Take `CC1CCCC(NC(=O)COC(=O)c2ccccc2C(=O)N(C)C2CCCCC2)C1C` (configuration not stated): the Potency is 23.1 µM (active).
Regarding `COC(=O)c1c(C(=O)OC)c2n(c1C)CCS2`, the “activity change, negative = growth inhibition” value was 9.43% (inactive).
On the same count and under the same terms, the figure for `O=C(NCc1ccc2c(c1)OCO2)c1sccc1Br` is 13% (inactive).
As to `O=C(CN1CCc2ccccc21)NC(c1ccccc1)c1ccccc1`, the “activity change, negative = growth inhibition” value is -13.1% (inactive).
As to `CC(=O)c1cccc(NC(=O)C2COc3ccccc3O2)c1` (configuration not stated), the “activity change, negative = growth inhibition” value was -5.65% (inactive).
For `CCOCCCNC(=S)Nc1ccc2nc(N3CCN(CC)CC3)cc(C)c2c1`, the “activity change, negative = growth inhibition” value is -9.76% (inactive).
`O=C(O)c1ccc(-n2nc(-c3ccccc3)c3ccccc3c2=O)cc1`: the “activity change, negative = growth inhibition” value was -17.4% (inactive).
`CCN(c1ccccc1)S(=O)(=O)c1ccc(NC(=O)C(C)(C)C)cc1`: the “activity change, negative = growth inhibition” value was -28.5% (inactive).
Take `COc1cc(OC)cc(C(=O)NCC(=O)N2CCCCCCC2)c1`: the “activity change, negative = growth inhibition” value is -3.83% (inactive).
`CCCS(=O)(=O)N1CCN=C1SCc1cccc(F)c1`: the “activity change, negative = growth inhibition” value is -23.1% (inactive).
For the compound `Nc1nnnn1/N=C/c1cccc(Br)c1`, the “activity change, negative = growth inhibition” value was -3.42% (inactive).
`Cc1ccc(/C=N/NC(=O)CN2CCN(Cc3ccccc3)CC2)s1`: the “activity change, negative = growth inhibition” value is 11.8% (inactive).
For `Cc1cccc(C(=O)NCC(=O)OCC(=O)N2CC3(C)CC2CC(C)(C)C3)c1` (configuration not stated), the “activity change, negative = growth inhibition” value is 1.66% (inactive).
On to `O=C(c1cccc(Cn2cccn2)c1)N1CCOc2c(cc(-c3csc4ccccc34)cc2OC2CCOC2)C1` (configuration not stated), for which the Potency is 18.4 µM (active).
With `Cc1[nH]c2ccccc2c1C(=O)C(C)Sc1nnc(C2CC2)o1` (configuration not stated), the “activity change, negative = growth inhibition” value is -13.7% (inactive).
On the same count and under the same terms, to `CCN(CC)C(=O)C1CCCN(Cc2cccc(Cl)c2)C1` (configuration not stated) belongs -27.2% (inactive).
For the compound `CC(=O)c1c(C)[nH]c(C(=O)OCC(=O)Nc2sc3c(c2C#N)CCCC3)c1C`, the Potency was 16.4 µM (active).
For the compound `COc1ccc(-n2c(O)c(C=NCC(c3ccco3)N3CCCC3)c3ccccc3c2=O)cc1OC` (configuration not stated), the “activity change, negative = growth inhibition” value is -27.4% (inactive).
Take `COc1cccc(C(=O)Oc2cc(C)[nH]c(=O)c2[N+](=O)[O-])c1`: the “activity change, negative = growth inhibition” value was 0.282% (inactive).
Still for that read-out and setting: the figure for `O=C(Nc1ccc(N2CCOCC2)cc1)c1cccc2c(-c3ccc(F)c(F)c3)coc12` is -58.3% (inactive); for `CC1CCCCC12NC(=O)N(CC(=O)N1CCN(c3ccccc3)CC1)C2=O` (configuration not stated) it is -14.3% (inactive).
As for `CCCCCN(C(=O)CCC(=O)OCC(=O)NC1CCC(C)CC1)c1c(N)n(CCCC)c(=O)[nH]c1=O` (configuration not stated), the “activity change, negative = growth inhibition” value is -3.19% (inactive).
For the compound `CCOc1ccc(CNC(=O)C2CCCN(c3nnc(C)c4c(C)n(-c5ccccc5)nc34)C2)cc1` (configuration not stated), the Potency is 13 µM (active).
Consider `CC(=O)NC(=S)NNC(=O)c1ccc(Br)cc1`, for which the Potency was 6.51 µM (active).
Consider `CCOC(=O)N1CCN(C(=O)C2CCN(S(=O)(=O)c3cc(Cl)ccc3OCC)CC2)CC1`, for which the “activity change, negative = growth inhibition” value is -3.7% (inactive).
In the case of `COC(=O)c1ccc(/C=N/NC(=O)C(=O)N2CCCCCC2)cc1`, the “activity change, negative = growth inhibition” value was -8.03% (inactive).
As to `CC(=O)c1cccc(NC(=O)C2CCCN2S(=O)(=O)c2cccc3nsnc23)c1` (configuration not stated), the “activity change, negative = growth inhibition” value is 9.59% (inactive).
On the same count and under the same terms, to `Cc1cc(S(=O)(=O)NCC(C)C)ccc1OCC(=O)NC1CC1` belongs -1.97% (inactive); to `O=C(C1CCCO1)N1CCN(C(=O)C23CC4CC(CC(C4)C2)C3)CC1` (configuration not stated), -21.8% (inactive); to `COCCn1c(C)cc(C(=O)CSc2nnc(C3CC3)n2C2CC2)c1C`, -5% (inactive).
For the compound `C=CCn1c(SCC(N)=O)nnc1-c1cc2c(s1)CCC(CC)C2` (configuration not stated), the “activity change, negative = growth inhibition” value was -13.6% (inactive).
Same read-out and setting: the figure for `Cc1c(Cl)cccc1NC(=O)CCC(=O)N/N=C/c1ccco1` is -12.2% (inactive).
